The subject of one assay is 3D7. Description: qHTS profiling for inhibitors of Plasmodium falciparum proliferation (AID 504749). Also: nearly all actives have a fitted effect of over 60% in size. Also: potency is read from the fitted curve at half-maximal effect. The following applies: P. falciparum in erythrocytes, SYBR Green DNA, 72 h; series mostly up to 28.7 µM. The method, boiled down:
(§1)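 SYBR Green fluorescence (ex 485 nm, em 535 nm) reports parasite DNA after 72 h compound exposure of infected red cells at 0.3% parasitemia, 2.5% hematocrit; signal normalized to 0.29 uM artemisinin and vehicle wells.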
A general note: qHTS replaces the single test concentration by a dilution series.

The subject of the next assay is ATS95. The assay is described as above. The following applies: P. falciparum in erythrocytes, SYBR Green DNA, 72 h; series mostly up to 28.7 µM. The method, boiled down:
as §1

A further assay relates to CP191. The assay is described as above. The conditions noted are these: P. falciparum in erythrocytes, SYBR Green DNA, 72 h; series mostly up to 28.7 µM. The method, boiled down: as §1
In the next assay the test system is CP215. The description is as above. The conditions noted are these: P. falciparum in erythrocytes, SYBR Green DNA, 72 h; series mostly up to 28.7 µM. The method, boiled down: as §1
In the next assay the test system is CP247. The assay is described as above. The following applies: P. falciparum in erythrocytes, SYBR Green DNA, 72 h; series mostly up to 28.7 µM. An outline of the steps: as §1
Another assay relates to CP260. Described as above. The following applies: P. falciparum in erythrocytes, SYBR Green DNA, 72 h; series mostly up to 28.7 µM. An outline of the steps:
as §1

A further assay relates to CP266. Described as above. The following applies: P. falciparum in erythrocytes, SYBR Green DNA, 72 h; series mostly up to 28.7 µM. The method, boiled down: as §1
The subject of the next assay is CP291. The assay is described as above. The conditions noted are these: P. falciparum in erythrocytes, SYBR Green DNA, 72 h; series mostly up to 28.7 µM. An outline of the steps:
as §1

A further assay has as its system CP335. Described as above. The conditions noted are these: P. falciparum in erythrocytes, SYBR Green DNA, 72 h; series mostly up to 28.7 µM. The method, boiled down: as §1
A further assay has as its system DIV17. Described as above. The conditions noted are these: P. falciparum in erythrocytes, SYBR Green DNA, 72 h; series mostly up to 28.7 µM. An outline of the steps: as §1
In a further assay the test system is DIV30. The assay is described as above. The following applies: P. falciparum in erythrocytes, SYBR Green DNA, 72 h; series mostly up to 28.7 µM. An outline of the steps: as §1
The subject of the next assay is P93_24. The assay is described as above. The following applies: P. falciparum in erythrocytes, SYBR Green DNA, 72 h; series mostly up to 28.7 µM. The method, boiled down: as §1
A further assay has as its system P94_40. Described as above. The following applies: P. falciparum in erythrocytes, SYBR Green DNA, 72 h; series mostly up to 28.7 µM. The method, boiled down:
as §1

Another assay concerns PAD. Described as above. The conditions noted are these: P. falciparum in erythrocytes, SYBR Green DNA, 72 h; series mostly up to 28.7 µM. An outline of the steps: as §1
In the next assay the test system is PC26. The assay is described as above. The conditions noted are these: P. falciparum in erythrocytes, SYBR Green DNA, 72 h; series mostly up to 28.7 µM. An outline of the steps: as §1
The subject of a further assay is SC27B. The assay is described as above. The conditions noted are these: P. falciparum in erythrocytes, SYBR Green DNA, 72 h; series mostly up to 28.7 µM. The method, boiled down: as §1
A further assay deals with TAB113. The description is as above. The conditions noted are these: P. falciparum in erythrocytes, SYBR Green DNA, 72 h; series mostly up to 28.7 µM. An outline of the steps: as §1
Assay [1] is described as follows: S16 Schwann cell viability assay (CellTiter-Glo assay) (AID 624031).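 Also: cellular ATP luminescence as a viability measure; nearly all actives have a fitted effect of over 70% in size.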 The method, boiled down:
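Native S16 rat Schwann cells, 500-750 cells/well in DMEM with 10% FBS, dosed with compound after overnight culture and incubated 24h at 37 degree Celsius/5% CO2. Viability by CellTiter-Glo luminescence; % activity normalized to no-cell wells and DMSO-treated cells.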

The test system of a further assay is 7G8. Put plainly: qHTS profiling for inhibitors of Plasmodium falciparum proliferation (AID 504749). Also: nearly all actives have a fitted effect of over 60% in size. Also: potency is read from the fitted curve at half-maximal effect. The following applies: P. falciparum in erythrocytes, SYBR Green DNA, 72 h; series mostly up to 28.7 µM. An outline of the steps: as §1
For the next assay, the system named is TAB165. Described as above. The following applies: P. falciparum in erythrocytes, SYBR Green DNA, 72 h; series mostly up to 28.7 µM. An outline of the steps:
as §1

This passage reports Potency results from PubChem BioAssay (NCATS).

Inconclusive results are not listed. Activity calls are given as the source filed them. Calls follow the shape of the dose curve; as a rule, active = well fitted curve in the direction sought with a large enough effect; inconclusive = small, poorly fitted or top-dose-only effect, or another doubt; inactive = no such curve, though single readings can be large; an effect the other way counts as inactive or inconclusive.

As for `CCCSS/C(CCO)=C(/C)N(C=O)Cc1cnc(C)nc1N`, the Potency result with 3D7, with ATS95, with CP191, in the assay with CP215, in the assay with CP247 and with CP260 was “inactive” throughout. Besides, the Potency result in the assay with CP266, in the assay with CP291, in the assay on CP335, in the assay on DIV17, in the assay with DIV30 and in the assay on P93_24 was “inactive” throughout. Besides, the Potency entry in the assay on P94_40, in the assay on PAD, in the assay with PC26, with SC27B and in the assay on TAB113 was “inactive” throughout.

Turning to `OCC(O)C(O)C(O)C(O)CO` (stereo not drawn), the Potency entry (in [1]; in the assay with 3D7; in the assay on 7G8; in the assay on ATS95; in the assay with CP191; with CP215) was “inactive” throughout. Further, the Potency result in the assay with CP247, in the assay on CP260, in the assay on CP266, with CP291, in the assay with CP335 and in the assay on DIV17 was “inactive” throughout. Besides, the Potency entry in the assay on DIV30, in the assay with P93_24, in the assay on P94_40, in the assay with PAD, in the assay with PC26 and in the assay with SC27B was “inactive” each time. Further, the Potency entry with TAB113 and in the assay with TAB165 was “inactive” in each case.

With `NC(C(=O)O)C(O)c1ccc(O)c(O)c1` (stereo not drawn), the Potency in the assay with 3D7 was 8.91 µM (active).

Turning to `CCCCC(=O)OC1CCC2C3CCc4cc(O)ccc4C3CC[C@]12C` (stereo partly drawn), the Potency entry in the assay with 3D7, in the assay on CP215, with CP260, in the assay on CP266, in the assay with CP291 and with DIV30 was “inactive” each time. Moreover, the Potency result in the assay on PC26 is “inactive”.

As to `CCC1OC(=O)C[C@H](O)C(C)[C@@H](O[C@@H]2OC(C)C(O)C(N(C)C)C2O)C(CCN2CC(C)CC(C)C2)CC(C)C(=O)/C=C/C(C)=C\[C@@H]1COC1OC(C)C(O)C(OC)C1OC` (stereo partly drawn), the Potency result (in assay [1]; with 3D7) was “inactive” each time. Further, the Potency was 6.31 µM (active) with CP191, 11.2 µM (active) with CP260 and 9.53 µM (active) in the assay with CP335.

Turning to `CCOc1ccccc1O[C@@H](c1ccccc1)[C@@H]1CNCCO1`, the Potency entry (in assay [1]; with CP215; in the assay on CP266; in the assay with CP291) was “inactive” throughout. Further, the Potency is 5.01 µM (active) in the assay with 7G8; 1.9 µM (active) in the assay on DIV17; 6.75 µM (active) in the assay with DIV30; 10 µM (active) with P93_24; 10 µM (active) in the assay with TAB165.

For the compound `CNC1CCc2cc(OC)c(OC)c(OC)c2-c2ccc(OC)c(=O)cc21` (stereo not drawn), the Potency entry (in assay [1]; in the assay on ATS95; with CP191; with CP215; with CP260; in the assay with CP266) was “inactive” throughout. Further, the Potency entry in the assay on CP291, in the assay on CP335, in the assay with P94_40, in the assay with PAD, with PC26 and in the assay with SC27B was “inactive” in each case. The Potency result in the assay with TAB113 and in the assay on TAB165 was “inactive” each time.

`CCN(CC)C(=O)[C@@]1(c2ccccc2)C[C@@H]1CN`: the Potency entry (in assay [1]; in the assay on 3D7; in the assay with ATS95; in the assay on CP191; with CP215; with CP247) was “inactive” each time. Further, the Potency result with CP260, in the assay on CP266, in the assay on CP291, in the assay on CP335, with DIV30 and with P93_24 was “inactive” each time. In addition, the Potency result in the assay with P94_40, with PAD, in the assay with SC27B, with TAB113 and in the assay on TAB165 was “inactive” in each case.

As for `Nc1nc(Cl)nc2c1ncn2[C@@H]1O[C@H](CO)[C@H](O)C1F` (stereo partly drawn), the Potency result (in [1]; in the assay on 3D7; with ATS95; with CP191; in the assay with CP215; with CP247) was “inactive” each time. The Potency result in the assay with CP260, with CP266, in the assay on CP335, in the assay with DIV17, in the assay with DIV30 and in the assay on P93_24 was “inactive” in each case. Moreover, the Potency entry with P94_40, with PAD, in the assay on PC26, in the assay with SC27B, with TAB113 and in the assay on TAB165 was “inactive” in each case.
